# Screening data (PubChem BioAssay)
# Myeloid diff MLP = promotes myeloid progenitor differentiation. ER-HoxA9 myeloid progenitors, lysozyme-GFP differentiation, flow cytometry. AID 624256. calls only at 10 µM. 360,000 tested, 1% active;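 active = normalized GFP-positive differentiation at or above the plate's own cutoff, the solvent-only control mean plus 3 SD; inconclusive = no clear call, values can overlap the other calls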;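 note: cells exposed to compound for four days before flow analysis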
# ATG4B inh = blocks human ATG4B protease cleavage of LC3 substrate. ATG4B cleavage of LC3-PLA2, NBD-HPC fluorescence, 1 h. inhibition, % at 8.33 µM. 340,000 tested, 0.51% active. AID 504462; in the data active = inhibition above about 40%
# Target sequence (Q9Y4P1 whole entry, looked up): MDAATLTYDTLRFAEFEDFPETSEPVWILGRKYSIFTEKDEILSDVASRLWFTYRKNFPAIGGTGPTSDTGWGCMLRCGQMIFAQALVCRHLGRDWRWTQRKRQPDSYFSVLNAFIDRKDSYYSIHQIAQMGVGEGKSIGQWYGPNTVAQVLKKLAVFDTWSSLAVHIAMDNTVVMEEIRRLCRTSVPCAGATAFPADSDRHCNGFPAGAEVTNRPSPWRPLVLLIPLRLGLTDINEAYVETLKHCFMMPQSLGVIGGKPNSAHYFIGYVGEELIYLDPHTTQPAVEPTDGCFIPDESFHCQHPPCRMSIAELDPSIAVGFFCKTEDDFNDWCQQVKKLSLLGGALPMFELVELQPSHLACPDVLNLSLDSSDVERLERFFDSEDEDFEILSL
# SKN-1 block = inhibitors of C. elegans SKN-1; inhibition, % at 21.8 µM; C. elegans VP596 Pgst-4::GFP/RFP ratio, acrylamide-induced, 24 h; 360,000 tested, 0.49% active;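 active = interference check ratio from 0.5 to 1.5 plus GFP to RFP signal ratio inhibition reaching or exceeding a fixed threshold, cut at about 30% in these data, passing the limit was not always enough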
# CHRM1 antagonist = human CHRM1 antagonism; AID 588852; CHO-K1 hM1, Fluo-8 calcium fluorescence, ACh EC80 antagonist; P11229; 360,000 tested, 1.3% active; inhibition, % at 3 µM;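 active = percent inhibition above its own plate's cutoff, namely the mean of that plate's compound wells plus 3 SD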;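 note: peak over basal fluorescence ratio during 140 s after agonist addition; 0% = ACh EC80 plus DMSO and 100% = DMSO alone without agonist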
# M1 PAM = potentiates human M1 receptor response to acetylcholine; P11229; CHO-K1 hM1, Fluo-8 calcium fluorescence, ACh EC20; 0% = ACh EC20, 100% = maximal ACh; activation, % at 3 µM; 360,000 tested, 0.088% active; in the data active = activation above about 19%, passing the limit was not always enough
# CHRM1 agonist = activates human CHRM1 receptor; CHO-K1 hM1, Fluo-8 calcium fluorescence, agonist mode; 0% DMSO, 100% acetylcholine EC100; activation, % at 3 µM; 360,000 tested, 0.33% active; AID 588814;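 active = activation above the run's mean compound activation plus 3 SD, cut at about 16% in these data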;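 note: peak over basal fluorescence ratio within a 140 s kinetic read after compound addition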
# The depositor's hits bear a star; i = inactive; ? = inconclusive; . = no result given; + = active, no number. Compounds with a hit are over-represented: about 3.5% of the library has one in this group of screens.
SMILES,Myeloid diff MLP,ATG4B inh,SKN-1 block,CHRM1 antagonist,M1 PAM,CHRM1 agonist
O=C(CCCN1CCC(c2ccccc2)C1)c1ccc2c(c1)OCCO2 (stereo not drawn),i,3,7,35*,-26,-8
Cc1cc(C)c[n+](CC(=O)c2ccc(NC(=O)c3ccccc3)cc2)c1,i,2,-2,-5,6,-5
Cc1cccc(-n2c(C)c(-c3ccccc3)[nH]c2=S)c1,+,-6,1,-13,6,-3
CCCCCN1C(=O)/C(=C/c2c(N3CCc4ccccc4C3)nc3ccccn3c2=O)SC1=S,+,-2,6,-3,4,-4
CCOc1ccccc1/C=N/n1nnnc1N,i,6,-2,-9,12,3
COc1ccc(CCCC(=O)NC2CCCCC2)cc1,i,6,-35,1,6,-2
Cc1cccc(N2CCN(C(=O)C3CCN(S(=O)(=O)c4cccc5nsnc45)CC3)CC2C)c1 (stereo not drawn),i,-13,13,25*,-16,4
Cc1ccccc1-n1nnnc1SCC(=O)Nc1ccc(S(=O)(=O)N2CCCC2)cc1,i,-19,-26,-13,-2,-2
COC(=O)CSc1nc(C)cc(C(F)(F)F)c1C#N,i,-1,-8,-16,-2,-5
O=C(COc1coc(CN2CCc3ccccc3C2)cc1=O)Nc1cccc(Cl)c1,i,0,17,0,-6,-4
O=C(NCCC(=O)N1CCN(c2ccccc2O)CC1)c1ccc(Br)cc1,i,-3,15,-35,22*,1
CC(=O)NCCNc1nc(NCc2ccccc2)nc2ccsc12,i,.,3,8,-27,32*
O=C(C1CCN(S(=O)(=O)c2cccc3nsnc23)CC1)N1CCn2c1nc1ccccc12,i,-14,1,-26,12,17*
Cc1ccc(/C=C/c2ccc3cccc(O)c3n2)s1,i,2,35*,-5,6,5
CN(C)CCCOc1ccc2c(c1)Sc1ccccc1CC2=O,i,0,13,-2,0,24*
S=C(Nc1ccc(Cl)c(Cl)c1)NC1CCN(Cc2ccccc2)CC1,?,24,11,6,11,17*
Cc1ccc(-c2csc(NC(=O)C3=COCCO3)n2)cc1,i,3,-4,-4,0,-10
CCN(CC)CCC#CC1(O)c2ccccc2-c2ccccc21,i,-4,5,99*,-29,-9
FC(F)(F)c1cccc(NC(=S)NC2CCCC2)c1,i,8,2,18,-14,-4
CCC1CCCCN1CCCNC(=O)c1ccc(CS(=O)(=O)c2ccccc2C)o1 (stereo not drawn),i,-6,12,15,-11,-5
Cc1ccc(C(CNS(=O)(=O)c2ccccc2)N2CCN(C)CC2)cc1 (stereo not drawn),i,4,-23,-21,25*,-4
CCCN(C(=O)c1ccc(N2CCCC2=O)cc1)C1CCS(=O)(=O)C1 (stereo not drawn),i,1,4,-17,14,0
N#Cc1ccc(OCC(=O)Nc2cc(S(=O)(=O)N3CCOCC3)ccc2N2CCCC2)cc1,.,-7,.,.,.,.
CCN1CCN(C2=C(Cl)C(=O)N(Cc3ccccc3)C2=O)CC1,i,-12,2,78*,-22,-5
Cc1nc(SCC(=O)N2CCCC2=O)nc(C)c1C,i,2,7,-1,0,-1
SMILES,Myeloid diff MLP,ATG4B inh,SKN-1 block,CHRM1 antagonist,M1 PAM,CHRM1 agonist
C(=NOCc1ccccc1)c1cccnc1,i,-4,27,-8,5,-3
Cc1noc(C)c1S(=O)(=O)Nc1ccc(C(=O)N2CCN(c3ccc(Cl)cc3)CC2)cc1,i,-11,12,18*,-13,6
COc1ccc(CNC(=O)c2cc3c(C)nc4ccccc4c3o2)c(OC)c1,i,-25,-6,37*,-19,-5
Cc1onc(-c2c(Cl)cccc2Cl)c1C(=O)N1CCc2ccccc21,i,-1,-10,68*,-21,-7
CC(C)Cc1ccc(CN2CCCC(NC(=O)c3ccoc3)C2)cc1 (stereo not drawn),i,18,-3,0,-7,-5
CCOC(=O)C1CCCN(C(=S)Nc2ccc(C)cc2C)C1 (stereo not drawn),i,-3,0,83*,-28,85*
